Measured values taken from publication PMC5540273 (PLoS ONE, 2017).

Experiments:
Settings in all cases: concentration: 1 μM, replicates: in singlicate; n = 1
[1] = system: T1, TIE2
T1 construct: gene TEK

[2] = system: TLK1
[3] = system: TLK2
[4] = system: TNIK
[5] = system: TNK1
[6] = system: TNK2
[7] = system: TNNI3K
[8] = system: T2, TRKA
T2 construct: gene NTRK1

[9] = system: TRKB
[10] = system: T3, TRKC
T3 construct: gene NTRK3

[11] = system: TRPM6
[12] = system: TSSK1B
[13] = system: TSSK3
[14] = system: TTK
[15] = system: TXK
[16] = system: TYK2(JH1domain-catalytic)
[17] = system: TYK2(JH2domain-pseudokinase)
[18] = system: TYRO3
[19] = system: ULK1
[20] = system: ULK2
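Note: KINOMEscan kinase panel screen.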

SMILES | %Inh [1] [%] | %Inh [2] [%] | %Inh [3] [%] | %Inh [4] [%] | %Inh [5] [%] | %Inh [6] [%] | %Inh [7] [%] | %Inh [8] [%] | %Inh [9] [%] | %Inh [10] [%] | %Inh [11] [%] | %Inh [12] [%] | %Inh [13] [%] | %Inh [14] [%] | %Inh [15] [%] | %Inh [16] [%] | %Inh [17] [%] | %Inh [18] [%] | %Inh [19] [%] | %Inh [20] [%]
Nc1n[nH]c2nnc(-c3ccccc3)c(-c3ccccc3)c12 [GW554060] | 0 | 0 | 0 | 0 | 0 | 19 | 0 | 0 | 14 | 24 | 0 | 13 | 20 | 0 | 12 | 34 | 55 | 10 | 27 | 8
COc1cc2nccc(Nc3cccc(Oc4ccccc4)c3)c2cc1OC.Cl [GW284543] | 12 | 0 | 0 | 0 | 0 | 12 | 10 | 34 | 5 | 2 | 11 | 11 | 13 | 0 | 3 | 5 | 0 | 0 | 6 | 15
CCC(=O)c1c(-c2ccccc2)c2cc(Cl)ccc2c(=O)n1Cc1cc(S(C)(=O)=O)n(CC(F)F)n1 | 2 | 0 | 0 | 0 | 0 | 0 | 0 | 0 | 0 | 1 | 10 | 0 | 0 | 0 | 6 | 0 | 0 | 0 | 0 | 0
CCC(=O)c1c(-c2ccccc2)c2cc(Cl)ccc2c(=O)n1Cc1cc(S(C)(=O)=O)n(CCC(C)(C)O)n1 | 5 | 1 | 0 | 2 | 28 | 0 | 13 | 0 | 0 | 31 | 18 | 0 | 1 | 4 | 18 | 0 | 6 | 0 | 0 | 7
Nc1nc(N)c2nc(-c3ccccc3)[nH]c2n1 [SKF-12778] | 0 | 0 | 0 | 4 | 0 | 13 | 28 | 52 | 9 | 0 | 11 | 0 | 5 | 4 | 25 | 43 | 74 | 0 | 16 | 9
COc1ccc(-c2cc3c(C)nc(N)nc3n([C@H]3CC[C@H](O)CC3)c2=O)cn1 | 0 | 0 | 0 | 0 | 0 | 0 | 0 | 0 | 0 | 0 | 0 | 0 | 0 | 0 | 0 | 0 | 0 | 0 | 0 | 0
CCn1c(-c2nonc2N)nc2ccccc21 [SB-693162/GW549034] | 0 | 5 | 0 | 0 | 0 | 0 | 0 | 20 | 43 | 15 | 0 | 0 | 0 | 29 | 12 | 0 | 25 | 0 | 40 | 31
COc1cc2ncn(-c3cc(OCc4ccncc4Br)c(C(N)=O)s3)c2cc1OC [GW854278] | 6 | 18 | 0 | 39 | 33 | 0 | 18 | 0 | 0 | 7 | 0 | 0 | 0 | 0 | 21 | 0 | 5 | 11 | 2 | 0
Nc1n[nH]c2ncc(-c3ccccc3)cc12 [SB-517081] | 0 | 0 | 2 | 1 | 0 | 21 | 12 | 17 | 37 | 31 | 21 | 16 | 4 | 33 | 0 | 45 | 92.7 | 0 | 3 | 0
COC(=O)c1c(-c2ccccc2)c2cc(Br)ccc2c(=O)n1Cc1ccc(NC(=O)CCC(=O)O)cc1 | 0 | 19 | 0 | 0 | 17 | 0 | 0 | 0 | 0 | 35 | 0 | 0 | 0 | 9 | 39 | 4 | 0 | 0 | 8 | 11
O=C(NCCNc1ccnc(Nc2ccc(F)cc2)n1)Nc1ccc2c(c1)OCO2 [GSK1379882] | 0 | 22 | 20 | 0 | 0 | 9 | 0 | 4 | 0 | 17 | 26 | 0 | 24 | 15 | 100 | 21 | 28 | 0 | 0 | 0
O=C(NCc1cccs1)c1cc(C(=O)c2c(Cl)cccc2Cl)c[nH]1 [GW823670] | 2 | 0 | 0 | 5 | 26 | 0 | 0 | 0 | 0 | 0 | 0 | 18 | 0 | 9 | 0 | 1 | 0 | 0 | 0 | 29
COc1cc2ncn(-c3cc(OCc4ccc(S(C)(=O)=O)cc4)c(C(N)=O)s3)c2cc1OC [GW869979] | 0 | 5 | 0 | 37 | 5 | 18 | 0 | 50 | 31 | 44 | 0 | 0 | 22 | 0 | 0 | 17 | 11 | 19 | 6 | 6
CN(C)c1cc(-c2ccc3c(N)n[nH]c3c2)nc(N)n1 [GSK2219329] | 0 | 9 | 0 | 0 | 0 | 1 | 0 | 0 | 0 | 0 | 13 | 0 | 6 | 0 | 97.2 | 14 | 25 | 0 | 0 | 0
O=C1NC(=O)C(c2ccccc2)=C1Nc1cccc(O)c1 [SB-390534] | 13 | 26 | 98.4 | 16 | 5 | 0 | 4 | 0 | 0 | 37 | 0 | 0 | 0 | 0 | 14 | 14 | 0 | 0 | 0 | 12
CCn1c(-c2ccoc2)nc2cnccc21 [SB-733887] | 7 | 0 | 0 | 0 | 0 | 3 | 11 | 0 | 41 | 13 | 52 | 0 | 6 | 0 | 28 | 27 | 50 | 0 | 29 | 4
COc1cc(Nc2ccnc3ccc(C(F)(F)F)cc23)cc(OC)c1OC [GW577382] | 0 | 6 | 0 | 0 | 14 | 16 | 24 | 48 | 0 | 14 | 0 | 0 | 13 | 17 | 54 | 19 | 0 | 0 | 0 | 0

SMILES | %Inh [1] [%] | %Inh [2] [%] | %Inh [3] [%] | %Inh [4] [%] | %Inh [5] [%] | %Inh [6] [%] | %Inh [7] [%] | %Inh [8] [%] | %Inh [9] [%] | %Inh [10] [%] | %Inh [11] [%] | %Inh [12] [%] | %Inh [13] [%] | %Inh [14] [%] | %Inh [15] [%] | %Inh [16] [%] | %Inh [17] [%] | %Inh [18] [%] | %Inh [19] [%] | %Inh [20] [%]
COc1cccc(-n2cnc3c(N)ncnc32)c1 [SKF-97416] | 0 | 2 | 19 | 15 | 0 | 0 | 0 | 45 | 48 | 33 | 65 | 0 | 21 | 44 | 11 | 83 | 40 | 0 | 45 | 39
COc1cc2nccc(Nc3ccc(OCc4ccc(NC(C)=O)cc4)cc3)c2cc1OC.Cl [GW440135] | 1 | 0 | 0 | 0 | 0 | 16 | 0 | 37 | 0 | 21 | 3 | 0 | 26 | 0 | 6 | 9 | 5 | 0 | 0 | 0
Cc1cccc(-c2nc(Nc3ccc4c(cnn4C)c3)c3ccccc3n2)n1 [GW876731] | 27 | 0 | 11 | 0 | 43 | 0 | 0 | 44 | 0 | 0 | 0 | 3 | 0 | 0 | 10 | 20 | 39 | 5 | 8 | 13
CCC(=O)c1c(-c2ccccc2)c2cc(Cl)ccc2c(=O)n1Cc1ccc(C(=O)O)cc1 | 0 | 0 | 0 | 0 | 0 | 0 | 0 | 0 | 0 | 0 | 0 | 0 | 0 | 0 | 0 | 0 | 0 | 0 | 0 | 2
CCS(=O)c1ccc(-c2coc3ccc(-c4nnc(C)o4)cc23)cc1 (stereo not drawn) | 10 | 17 | 0 | 12 | 0 | 3 | 0 | 28 | 5 | 5 | 0 | 0 | 0 | 14 | 0 | 21 | 11 | 0 | 0 | 4
COc1cc2ncn(-c3cc(OCc4ccncc4)c(C(N)=O)s3)c2cc1OC [GSK336313] | 7 | 0 | 0 | 13 | 0 | 5 | 0 | 0 | 0 | 0 | 24 | 0 | 11 | 0 | 6 | 3 | 13 | 0 | 16 | 0
COc1ccc(Nc2nccc(N3CCC(NS(=O)(=O)c4ccc(NC(C)=O)cc4)C3)n2)cc1 (stereo not drawn) [GSK1379729] | 8 | 0 | 0 | 0 | 18 | 12 | 100 | 65 | 0 | 19 | 0 | 0 | 21 | 7 | 35 | 93.8 | 0 | 23 | 26 | 0
OCCCNc1nccc(-c2c(-c3cccc(C(F)(F)F)c3)nn3cc(C(F)(F)F)ccc23)n1 [GW630813] | 0 | 6 | 0 | 3 | 0 | 0 | 0 | 0 | 7 | 3 | 0 | 0 | 6 | 0 | 0 | 14 | 13 | 0 | 0 | 0
CN1C(=O)C(Nc2cc(Cl)c(O)c(Cl)c2)=C(c2ccc(Cl)cc2)C1=O [SB-404321] | 0 | 0 | 0 | 0 | 22 | 0 | 0 | 52 | 36 | 10 | 0 | 0 | 22 | 0 | 0 | 0 | 13 | 0 | 0 | 0
COc1ccc(-c2coc3ccc(-c4nnc(SCc5cccc(C#N)c5)o4)cc23)cc1 | 5 | 25 | 0 | 21 | 10 | 0 | 20 | 17 | 0 | 3 | 0 | 0 | 0 | 6 | 2 | 10 | 0 | 0 | 0 | 5
COc1cc(OC)cc(-c2cc3cnc(N)nc3nc2NC(=O)NC(C)(C)C)c1 | 18 | 0 | 0 | 0 | 14 | 100 | 0 | 0 | 0 | 0 | 0 | 9 | 0 | 0 | 19 | 0 | 3 | 100 | 0 | 0
CCCNC(=O)Nc1ccc(Oc2ncnc3ccn(C)c23)cc1 | 7 | 3 | 0 | 18 | 0 | 0 | 0 | 0 | 0 | 13 | 0 | 0 | 0 | 0 | 0 | 13 | 22 | 0 | 14 | 10
Nc1ncnc2c1ncn2-c1cccc(F)c1 [SKF-97560] | 0 | 0 | 0 | 4 | 23 | 15 | 100 | 60 | 41 | 41 | 74 | 22 | 20 | 0 | 0 | 38 | 35 | 9 | 7 | 26
CC(C)(C)c1ccc(C(=O)Nc2cn3cc(-c4ccccc4)ccc3n2)cc1 | 0 | 8 | 0 | 18 | 0 | 6 | 6 | 0 | 7 | 3 | 0 | 0 | 8 | 0 | 9 | 0 | 6 | 5 | 0 | 49
Cc1c(Cn2c(C)nn3c(=O)cc(N4CCO[C@H](C)C4)nc23)cccc1C(F)(F)F [GSK2373690] | 0 | 0 | 0 | 0 | 0 | 13 | 4 | 0 | 6 | 11 | 0 | 0 | 14 | 0 | 3 | 0 | 0 | 22 | 14 | 0
CCCC(=O)Nc1n[nH]c2ncc(-c3cccc4ccccc34)cc12 [SB-642057] | 0 | 32 | 100 | 0 | 0 | 4 | 5 | 0 | 0 | 0 | 48 | 36 | 0 | 0 | 52 | 0 | 38 | 0 | 18 | 1
